Our source for the inhibition values is PubChem BioAssay AID493151 (Sanford-Burnham Center for Chemical Genomics, 2011).

The whole screen tested about 1,400 compounds, of which about 860 (61%) were called active.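 The calls were made as follows: active = inhibition reaching a set limit, 80% of the first screen's cutoff, at 20 µM in any replicate; inactive = the rest.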 So high a share suggests a set chosen from earlier hits. Many of the other results were omitted from the sample, so actives are more common in it than they were.

The target of this test is DNA dC->dU-editing enzyme APOBEC-3A (Homo sapiens) (UniProt P31941). Put plainly: A3A ssDNA deamination blockers, replicate testing – biochemical, single concentration, fluorescence readout, selectivity assay for APOBEC3G inhibitor project, confirmation (AID 493151).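 Also: plate controls were DMSO wells with A3A for no effect and wells lacking A3A enzyme for full effect.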 The conditions noted are these: recombinant A3A, ssDNA deaminase UDG fluorescence assay; at 20 µM; active compounds read high.
DNA dC->dU-editing enzyme APOBEC-3A (Homo sapiens), sequence (P31941 whole entry, looked up): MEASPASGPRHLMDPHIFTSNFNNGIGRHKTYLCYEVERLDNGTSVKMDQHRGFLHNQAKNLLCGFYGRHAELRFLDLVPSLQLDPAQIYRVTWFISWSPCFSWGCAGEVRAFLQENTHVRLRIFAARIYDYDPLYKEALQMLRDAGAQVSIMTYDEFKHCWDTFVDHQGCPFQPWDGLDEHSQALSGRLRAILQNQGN
On to `CCN(CC)CCOC(=O)c1cc2cc(COC)ccc2o1`, for which the inhibition is 80.1% (active).

`O=C(O)CCn1cc(C=C2C(=O)NC(=S)NC2=O)c(-c2cccc(Br)c2)n1`: the inhibition is 52.3% (active).

In general, inhibition refers to the relative decrease from the control value, in per cent.
